# Assays:
# [1] = target: T1, GST-Nv-NF-kB (Ser allele) (Nematostella vectensis, UniProt A7UNT2 2-411); experiment: protein-binding microarray (PBM); PBM: ~300 nM protein, 6 mM HEPES pH 7.8, 80 mM KCl, 0.5 mM EDTA, 0.5 mM EGTA, 6% glycerol, 35 ng/ul poly-dIdC, 1% milk, 1 h, room temperature; Ap Aiptasia and Nv Nematostella (sea anemones) / Co Capsaspora / Aq Amphimedon (sponge) / Dm Drosophila / Hu human; RHD is the Rel homology domain; high values mean tight binding; details: dsDNA, one strand shown
# T1 sequence: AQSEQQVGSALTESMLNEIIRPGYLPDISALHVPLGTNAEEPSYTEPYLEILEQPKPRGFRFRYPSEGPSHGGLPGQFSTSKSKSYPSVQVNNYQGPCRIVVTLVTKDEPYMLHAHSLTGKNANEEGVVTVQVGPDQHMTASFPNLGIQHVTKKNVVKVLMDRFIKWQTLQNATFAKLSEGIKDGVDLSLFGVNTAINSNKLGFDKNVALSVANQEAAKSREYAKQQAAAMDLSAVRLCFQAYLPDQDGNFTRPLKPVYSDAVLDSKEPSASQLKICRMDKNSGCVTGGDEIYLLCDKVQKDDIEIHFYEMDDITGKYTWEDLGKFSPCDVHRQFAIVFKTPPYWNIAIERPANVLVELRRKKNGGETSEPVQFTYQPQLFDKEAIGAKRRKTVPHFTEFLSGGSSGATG
# GST-Hu-p50 = GST-Hu-p50 (Homo sapiens, UniProt P19838 7-356); experiment: as above; details: dsDNA, one strand shown
# Chain of GST-Hu-p50 (P19838 7-356): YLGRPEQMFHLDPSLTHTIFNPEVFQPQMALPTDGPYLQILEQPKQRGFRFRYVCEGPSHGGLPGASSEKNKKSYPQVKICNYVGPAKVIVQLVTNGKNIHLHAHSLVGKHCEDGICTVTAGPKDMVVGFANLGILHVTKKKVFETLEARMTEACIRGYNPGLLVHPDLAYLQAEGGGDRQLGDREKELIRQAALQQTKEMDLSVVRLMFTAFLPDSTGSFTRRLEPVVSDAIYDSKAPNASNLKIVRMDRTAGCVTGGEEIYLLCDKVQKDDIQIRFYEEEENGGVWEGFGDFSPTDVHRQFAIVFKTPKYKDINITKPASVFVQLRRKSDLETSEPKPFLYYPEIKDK
Sequence,binding signal [1] [z-score],binding signal (GST-Hu-p50) [z-score]
CCGATTAACATCAGGGGGTGTAATGATGTTAATCGGGTCTTGATTCGCTTGACGCTGCTG,4.19,3.98
CCGATTAACATCAAATTTCCCGCTGATGTTAATCGGGTCTTGATTCGCTTGACGCTGCTG,4.85,3.98
CCGATTAACATCAAAATTCCCGGTGATGTTAATCGGGTCTTGATTCGCTTGACGCTGCTG,6.06,4.89
CCGATTAACATCAGATACCCCCCTGATGTTAATCGGGTCTTGATTCGCTTGACGCTGCTG,4.05,4.1
CCGATTAACATCAGGGACTTACCTGATGTTAATCGGGTCTTGATTCGCTTGACGCTGCTG,5.49,4.61
CCGATTAACATCAGGAATAACCCTGATGTTAATCGGGTCTTGATTCGCTTGACGCTGCTG,1.44,3.24
CCGATTAACATCAGGGGTCCCCATGATGTTAATCGGGTCTTGATTCGCTTGACGCTGCTG,1.95,2.54
CCGATTAACATCAGGGGGTAATATGATGTTAATCGGGTCTTGATTCGCTTGACGCTGCTG,5.13,4.43
CCGATTAACATCAAAAAACCCACTGATGTTAATCGGGTCTTGATTCGCTTGACGCTGCTG,2.84,3.37
